These results are taken from PubChem BioAssay AID624134 (Broad Institute, 2012).

The whole screen tested about 1,600 compounds, of which about 1,100 (69%) were called active. So high a share suggests a set chosen from earlier hits. Not all results are given here. Results with a measured potency or affinity are listed apart. Records with an inconclusive call do not appear. Unmarked numbers belong to inactive results.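 The calls were made as follows: active = signal drop with fitted half-maximal concentration no higher than twice the top valid tested concentration; inconclusive = flat curve with 30 to 70% signal loss, or poor fit; inactive = the rest, including signal rises and flat curves within 30%.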

This experiment can be described thus: HepG2 cell cytotoxicity, dose response, cytotoxicity control for Shn3 inhibitor project, CellTiter-Glo, cherry-picked (AID 624134).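 Also: 0% = median of neutral control wells and -100% = median of positive control wells.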 The conditions noted are these: HepG2 viability, CellTiter-Glo ATP luminescence, 48 h; series mostly up to 35 µM; activity change, negative = cytotoxicity: at the top concentration. Background: Cellular ATP, detected with luciferase, serves as a proxy for viable cell number.
On to `COc1ccccc1-c1cc(C(F)(F)F)nc(S(=O)(=O)CCCC(=O)Nc2cccnc2Cl)n1`, for which the “activity change, negative = cytotoxicity” value was 10.7% [at 16 µM].

In the case of `CC(C)c1nnc(NC(=O)CCS(=O)(=O)c2nc(-c3cccs3)cc(C(F)(F)F)n2)s1`, the “activity change, negative = cytotoxicity” value was -52.3%. In the case of `COC(=O)c1ccc(N2CCN(S(=O)(=O)c3ccc(C)cc3)CC2)c([N+](=O)[O-])c1`, the “activity change, negative = cytotoxicity” value was -5.05%. The same measure for `O=C1CC2(CCN(C(=O)c3ccccc3F)CC2)Oc2ccccc21`: -2.72%.

Take `O=C(CSc1c2c(nc3ccc(Cl)cc13)CCCC2)NCc1ccco1`: the “activity change, negative = cytotoxicity” value is -13.9%. Next, `CSCCC(NC(=O)c1ccccc1)C(=O)OCC(=O)N(C)CCC#N` (stereo unspecified): -5.72%; `CC[C@@H](C(=O)[C@@H](C)[C@@H](O)[C@H](C)CCc1ccc(C)c(O)c1C(=O)O)[C@H]1O[C@](CC)([C@H]2CC[C@](O)(CC)[C@H](C)O2)C[C@@H]1C`: 25.4%; `Cc1cc(C)n2nc(SCc3cccc(S(=O)(=O)N(C)C)c3)nc2n1`: -6.75%. For `CC(C)NCC(O)COc1cccc2ccccc12` (stereo unspecified), the “activity change, negative = cytotoxicity” value was -1.75%.

In the case of `CCn1c(C)nc2cc(-c3nnc(-c4c(-c5ccccc5)noc4C)o3)ccc21`, the “activity change, negative = cytotoxicity” value was -9.46%.

Turning to `COc1ccc(N(C)C(=O)c2ccc3snnc3c2)cc1`, the “activity change, negative = cytotoxicity” value was -7.24%.

In the case of `COc1ccc(-c2ccc(Nc3ccc(S(=O)(=O)N4CCCC4)cc3)nn2)cc1OC`, the “activity change, negative = cytotoxicity” value is -6.38%. Take `COC(=O)Oc1ccc(/C=C/C(=O)OC(C)C)cc1OC(=O)OC`: the “activity change, negative = cytotoxicity” value is -16.1%. Next, `Cc1ccc(C(=O)/C=C/c2ccc(-c3ccc(C)cc3)o2)cc1`: -19.4%; `CCc1c(C)nc2cc(-c3ccc(OC)c(OC)c3)nn2c1NCC1CC1`: -10.7%. The same measure for `C=CS(=O)(=O)c1sc(Cl)c(N2CCOCC2)c1[N+](=O)[O-]`: -16.6%; for `COc1ccc(-c2nsc3c(N4CCCCC4C)ncnc23)cc1` (stereo unspecified): -2.42%. The same measure for `CC(Cc1cccs1)NC(=O)Nc1ccc(F)cc1` (stereo unspecified): -3.13%. Regarding `COc1ccc(CNC(=O)C(c2ccc(C)cc2)N(Cc2cccs2)C(=O)c2ccc3c(c2)OCCO3)cc1` (stereo unspecified), the “activity change, negative = cytotoxicity” value is -11.3%. For the compound `COc1ccc(C(O)c2nc(-c3cccc(F)c3)cs2)cc1` (stereo unspecified), the “activity change, negative = cytotoxicity” value is -10.4%. In the case of `O=C(C1=C[C@@H](C2CC2)C[C@@H](OCCCCO)O1)N1CCN(Cc2ccccc2)CC1`, the “activity change, negative = cytotoxicity” value was -3.33%. For `NC(=O)c1cc(N2C(=O)C=CC2=O)ccc1Cl`, the “activity change, negative = cytotoxicity” value is -12.6%. The same measure for `CC(C)C(NC(=O)c1ccc(Cl)cc1Cl)C(=O)N1CCN(S(=O)(=O)c2ccccc2)CC1` (stereo unspecified): -15.1%. The same measure for `O=C(Cc1ccccc1)NCCS(=O)c1ccc(Cl)cc1` (stereo unspecified): 0.411%; for `Nc1nnc(SCC(=O)Nc2ccc(N3CCOCC3)cc2)s1`: 14.7%. The same measure for `CCCc1ccc(C(=O)NNc2cc(Cl)ccc2Cl)cc1`: -8.35%; for `O=C(c1ccc(S(=O)(=O)c2ccc(F)cc2)c([N+](=O)[O-])c1)N1CCCCCC1`: -6.03%. Consider `OCCNc1nc(Nc2ccc(Cl)cc2)nc(N2CCCC2)n1`, for which the “activity change, negative = cytotoxicity” value was -5.38%.

Take `CCCn1c(C)cc(C(=O)CN2C(=O)c3ccccc3S2(=O)=O)c1C`: the “activity change, negative = cytotoxicity” value is 0.847%. The same measure for `O=C1S/C(=C\c2ccc(N3CCOCC3)o2)C(=O)N1Cc1c(F)cccc1Cl`: -15.7%; for `COc1c(C)cc(C(=O)C2CCCN(C(=O)c3cccc(-n4cccn4)c3)C2)cc1C` (stereo unspecified): -3.56%. Next, `Cc1nc2scc(C)n2c(=O)c1S(=O)(=O)Nc1ccc(N2CCOCC2)c(Cl)c1`: -6.26%; `O=C(CSc1nc2ncc(Cl)cc2[nH]1)N1CCOCC1`: -4.52%. Take `CC(C)(C)C(=O)Nc1ccc(NC(=O)c2ccco2)nc1`: the “activity change, negative = cytotoxicity” value was -10.1%. Next, `COc1ccc(S(=O)(=O)NCCC(=O)OCC(=O)NC2CC2)cc1`: -16.9%. As for `O=C(CSc1nnc(Nc2ccccc2)s1)NC1CCS(=O)(=O)C1` (stereo unspecified), the “activity change, negative = cytotoxicity” value was -8.91%. Next, `Cc1ccc(S(=O)(=O)N2CCCCC2)cc1NS(=O)(=O)c1ccccc1F`: -9.02%. Regarding `COc1cccc(C2CC(c3ccc(C)cc3)=NN2C(=O)c2ccccc2F)c1OC` (stereo unspecified), the “activity change, negative = cytotoxicity” value is -7.78%. The same measure for `Cc1cc(C(=O)Cn2cnc3cc(F)ccc3c2=O)c(C)n1C1CC1`: -1.41%; for `CCCc1nc([N+](=O)[O-])c(S(=O)(=O)c2ccccc2)n1CC(C)C`: -25.5%. With `Cc1ccc(C(=O)Nc2ccc3c(c2)C(=O)N(CC2CCCO2)C3=O)cc1` (stereo unspecified), the “activity change, negative = cytotoxicity” value is -10.1%. Next, `COc1ccc([C@@]23Oc4cc(OC)cc(OC)c4[C@]2(O)[C@H](O)[C@H](C(=O)N(C)C)[C@H]3c2ccccc2)cc1`: -8.25%; `CCN(CC)C(=O)C1CCCN(c2ccc([N+](=O)[O-])cc2[N+](=O)[O-])C1` (stereo unspecified): -12.1%.

Turning to `CCCCN1CC(COCc2ccccc2)Oc2cccc(Oc3ccc(C(C)C)cc3)c2S1(=O)=O` (stereo unspecified), the “activity change, negative = cytotoxicity” value was -4.99%.

`COc1cccc(-c2nc(NC3CCCC3)c3ccccc3n2)c1O`: the “activity change, negative = cytotoxicity” value was -14.4%. `O=C(N[C@@H]1C/C=C\C[C@@H](CC(=O)N(CCO)Cc2ccccc2)C(=O)NC[C@H](c2ccccc2)OC1=O)OCC1c2ccccc2-c2ccccc21`: the “activity change, negative = cytotoxicity” value was 2.33%. With `Cc1ccc(-c2nc3cccnc3o2)cc1NC(=O)COc1ccc(C(C)(C)C)cc1`, the “activity change, negative = cytotoxicity” value was -27.5%.

Consider `CC(C)CCC(C(=O)O)C(C)CC(=O)NNC(=O)c1ccco1` (stereo unspecified), for which the “activity change, negative = cytotoxicity” value is -2.17%. Regarding `CC(C)(C)N(Cc1ccccc1)C(=O)COC(=O)CCc1c[nH]c2ccccc12`, the “activity change, negative = cytotoxicity” value is -8.24%. Next, `CCCCCCN1C[C@H](n2cc(-c3ccc(F)cc3)nn2)[C@@H](O)C[C@@H]1c1ccc(Cl)cc1`: -62.3%; `CC(=O)N1c2ccc(S(=O)(=O)N3CCC(C(=O)N4CCN(c5cc(Cl)ccc5C)CC4)CC3)cc2CC1C` (stereo unspecified): 1.7%; `Cc1cccc(C)c1NC(=O)CN(C)C(=O)c1cc(S(=O)(=O)N(C)C)ccc1N1CCCC1`: 5.64%. Take `CCN(c1ccccc1)S(=O)(=O)c1ccc(Cl)c(NC(=O)CN(C)Cc2cccc(F)c2)c1`: the “activity change, negative = cytotoxicity” value was -10.9%.

On to `Oc1c(C(c2cccs2)N2CCC3(CC2)OCCO3)sc2ncnn12` (stereo unspecified), for which the “activity change, negative = cytotoxicity” value was -1.02%. As to `CCOC(=O)/C(=C\c1ccc([N+](=O)[O-])cc1)C(=O)c1cc(C(C)=O)c(Nc2ccccc2)s1`, the “activity change, negative = cytotoxicity” value was -7.79%. On to `CCOC(=O)c1[nH]c(C)c(/C(O)=C2\C(=O)C(=O)N(CCCN3CCOCC3)C2c2cccs2)c1C` (stereo unspecified), for which the “activity change, negative = cytotoxicity” value was 0.789%.

As to `CN1C(=O)c2cccc(NCCCCCCN3C(=O)c4ccccc4C3=O)c2C1=O`, the “activity change, negative = cytotoxicity” value is -5.25%. The same measure for `Cc1ccc(C)c(N2CCN(S(=O)(=O)c3ccc4[nH]c(=O)ccc4c3)CC2)c1`: 3.47%; for `Nc1cc(=O)[nH]c(SCC(=O)Nc2cccc([N+](=O)[O-])c2)n1`: -5.8%; for `CC1Cc2ccccc2N1Cc1cccc(S(=O)(=O)N(C)C)c1` (stereo unspecified): -3.11%. Take `Cc1cccc(-c2noc(CN(C(=O)C(c3ccccc3)c3ccccc3)C(C)C)n2)c1`: the “activity change, negative = cytotoxicity” value is -14.7%.
